Vaccinia mCherry: inhibitors of vaccinia virus infection (mCherry reporter signal); hit rate 0.63% among 310,000; AID 720579; Potency, µM (series often up to 36.5 µM), inactives show top-dose activity change, negative = inhibition, most hits filed as inhibitors; Vaccinia virus mCherry reporter infection, fluorescence; calls by dose curve; tested in A549 cells; further: potency means the concentration at half of the fitted maximal effect; nearly all actives have a fitted effect of over 35% in size
Lassa entry inh: blocks Lassa virus binding to or entry into cells; Lassa virus pseudotype entry inhibition, cell reporter; Potency, µM (doses to about 37.9 µM), for inactives: top-dose activity change, negative = inhibition, most hits filed as inhibitors; hit rate 1.2% among 300,000; calls by dose curve; tested in HEK293 cells; further: potency means the concentration at half of the fitted maximal effect; nearly all actives have a fitted effect of over 50% in size
HCMV inh: inhibitors of human cytomegalovirus; HFF cells, HCMV-luciferase reporter, 72 h; active compounds read low; activity change, negative = inhibition, % at 57.5 µM; hit rate 4.5% among 410,000; in the data active means activity change below about -60%; inconclusive means no clear call, values can overlap the other calls; inactive means above about -39%
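Compounds were evaluated in HFFs infected with an HCMV luciferase reporter virus (MOI 1 PFU/cell). Luciferase in lysates collected 72 h post infection served as the replication measure.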
Vaccinia Venus: inhibitors of vaccinia virus (Venus reporter). Vaccinia virus Venus reporter expression, fluorescence. Potency, µM (titrated, usually from 36.5 µM), for inactives: at the top dose activity change, negative = inhibition, actives largely listed as inhibitors. hit rate 0.46% among 330,000. AID 720580; calls by dose curve; tested in A549 cells; further: potency means the concentration at half of the fitted maximal effect; nearly all actives have a fitted effect of over 30% in size
Marburg entry inh: blocks Marburg virus binding to or entry into cells; Marburg virus pseudotyped entry inhibition, cell reporter; Potency, µM (top dose mostly 37.8 µM), for the others: at the top dose activity change, negative = inhibition, actives largely listed as inhibitors; hit rate 1.8% among 300,000; AID 540276; calls by dose curve; tested in HEK293 cells; further: potency means the concentration at half of the fitted maximal effect
FMDV inh: blocks foot and mouth disease virus | FMDV antiviral cell-based qHTS | hit rate 1.2% among 410,000 | Potency, µM (titrated, usually from 57.9 µM), for inactives: at the top dose activity change, negative = inhibition, usual class: inhibitors; calls by dose curve; tested in HEK293T cells; further: read-out not given here; potency means the concentration at half of the fitted maximal effect; nearly all actives have a fitted effect of over 45% in size
Numbers without * were called inactive; i = inactive; u = inconclusive; x = no result shown; [ ] = dose if it differs, or a comment. Shown are actives, neighbours in structure and some others; about 6.5% of the full set was active somewhere. On the % scale 0 is the no-effect control and ±100 the full control effect.

SMILES | Vaccinia mCherry | Lassa entry inh | HCMV inh | Vaccinia Venus | Marburg entry inh | FMDV inh
COc1ccc([C@@H]2[C@@H](C(=O)N3CCOCC3)CC(=O)N2C(=O)/C=C/c2ccccc2)cc1 | x | x | -29 | x | x | x
CC(=O)Nc1ccc(S(=O)(=O)N2CCN(S(=O)(=O)c3ccccc3)CC2)cc1 | x | x | 68 | x | x | -9%
CN(C)S(=O)(=O)c1cc(NC(=O)CSc2ncc(C(F)(F)F)cc2Cl)ccc1Cl | -23% | u | u | -11% | u | 28µM*
Nc1nc(=O)n(C2OC(CO)C(O)C2O)cc1F (centres undefined) | 2µM* | x | -99* | -14% | x | -4%
CCOc1cc2c(cc1OCC)-n1cccc1C(c1ccc(F)cc1)NC2 (centres undefined) | x | x | -16 | x | x | u
CCC1=NN2C(=N)/C(=C\c3cccn3-c3ccc(Cl)cc3)C(=O)N=C2S1 | -1% | -12% | -81* | 9% | 6%[46.1 µM] | -18%
COc1cc2c(cc1OC)C(C)N(C(=O)Nc1cc(C)cc(C)c1)CC2 (centres undefined) | x | x | -37 | x | x | -17%
Cc1ccc(NC(=O)c2ccc(OC(F)(F)F)cc2)cc1S(=O)(=O)N(C)C | u | u | -99* | u | u | 32µM*
COc1cccc(N2CCN(C(=O)CC(NC(=O)c3ccccc3)c3ccccc3)CC2)c1 (centres undefined) | -20% | 13% | -26 | -9% | -20% | -12%
O=C(COc1ccccc1)Nc1ccc(OCc2cc(=O)n3ccsc3n2)cc1 | -1% | -10%[46.1 µM] | 4 | 4% | 9%[46.1 µM] | -9%
CCN(CC)CCn1c(=N)n(CC(O)COc2ccccc2C)c2ccccc21 (centres undefined) | u | u | -99* | u | 3.2µM* | 0%
COC(=O)[C@H](Cc1ccccc1)N1CC=CS1(=O)=O | x | u | 4 | x | x | x
COc1ccc(-c2nc3cnc(N4CCN(C)CC4)nc3n(Cc3cccc(OC)c3)c2=O)cc1 | x | x | x | x | x | 7%
COc1cc(C2Nc3ccccc3C(=O)N2c2ccc3c(c2)OCCO3)ccc1OCC(C)C (centres undefined) | -6%[1.46 µM] | u | 4 | -25% | u | -11%
Cc1cc(N2CCN(C)CC2)nc2ccc(NC(=O)Nc3ccccc3)cc12 | i | 1%[46.1 µM] | u | -5% | x | 42%
CC(C)(C)N1C(=O)c2ccccc2NC(=O)N1Cc1ccc(Br)cc1 | i | -8% | -65* | u | u | -6%
COc1ccccc1NS(=O)(=O)c1cc(NC(=O)c2ccc(Cl)nc2)ccc1Cl | -14% | u | -98* | u | 8.9µM* | 10µM*
O=C1c2ccccc2C(=O)c2c(NCCc3ccc(O)cc3)ccc(NCCc3ccc(O)cc3)c21 | x | 5.2µM* | x | x | 21µM* | x
COc1cc(-c2nc3cnccn3c2Nc2ccc(C)cc2)ccc1O | u | u | 84 | -16% | -10% | -16%
COCCNC(=O)c1ccc2c(=O)n(CCc3ccccc3)c(SCC(=O)CC(=O)OC)nc2c1 | -13% | -21%[46.1 µM] | 0 | -11% | x | -26%
COc1ccc(S(=O)(=O)N(C)CC(=O)N2CCCCC2)cc1Cl | -19%[1.46 µM] | 6% | -29 | -20% | 14% | -11%
C/C(=N/Nc1cc(-c2ccccc2)nc(-c2ccccc2)n1)c1ccc(O)cc1 | u | -16% | -65* | u | u | 5%
CC(Oc1ccccc1)C(=O)Nc1ccc(C(=O)OCc2cc(=O)n3ccsc3n2)cc1 (centres undefined) | -8% | u | 6 | -3% | x | 25µM*
COc1ccc(C(=O)N/N=C/c2ccc(OC)c(CSc3ccccn3)c2)cc1 | x | -7% | -65* | x | 4% | -8%
Cc1ccc(S(=O)(=O)N2CCOCC2)cc1C(=O)Nc1ccc(N2CCCCCC2)cc1 | u | u | -64* | -27% | u | -13%

Assay outcomes as filed in PubChem.
